From PubChem
PLK1 PBD block = qHTS for Inhibitors of PLK1-PDB (polo-like kinase 1 - polo-box domain): Primary Screen. Serine/threonine-protein kinase PLK1 (Homo sapiens), P53350. Plk1 PBD binding of FITC phosphopeptide, fluorescence polarization. Potency, µM, actives largely listed as inhibitors. 2.8% of 360,000 active; note: series mostly up to about 57 µM; nearly all actives have a fitted effect of over 65% in size
HP1b chromo inh = HTS for Inhibitors of HP1-beta Chromodomain Interactions with Methylated Histone Tails; Potency, µM (doses to about 114 µM), hits mostly inhibitors; 0.56% of 390,000 active; Chromobox protein homolog 1 (Homo sapiens), P83916; AlphaScreen HP1-beta / biotin-H3K9me3 peptide binding; note: nearly all actives have a fitted effect of over 70% in size
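AlphaScreen: HP1-beta (50 nM) preformed 30 min with biotin-H3(1-18)K9me3 peptide (50 nM) in PBS pH 7.4, 0.01% Tween-20. Compound added for 30 min at RT, then streptavidin donor/nickel chelate acceptor beads (10 ug/mL) for 30 min.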
JMJD2A Tudor = qHTS Assay for Inhibitors of JMJD2A-Tudor Domain; Lysine-specific demethylase 4A (Homo sapiens), O75164; AlphaScreen JMJD2A-Tudor / H3K4me3 peptide binding; Potency, µM (series often up to 114 µM), hits mostly inhibitors; 4.4% of 390,000 active; AID 504339, 2011; note: nearly all actives have a fitted effect of over 50% in size
VDR inh = Inhibitors of the vitamin D receptor (VDR): qHTS | Vitamin D3 receptor (Homo sapiens), P11473 | VDR-SRC2-3 peptide fluorescence polarization, 2 h | Potency, µM, hits mostly inhibitors | 0.93% of 400,000 active
Target sequence (P11473 whole entry, looked up): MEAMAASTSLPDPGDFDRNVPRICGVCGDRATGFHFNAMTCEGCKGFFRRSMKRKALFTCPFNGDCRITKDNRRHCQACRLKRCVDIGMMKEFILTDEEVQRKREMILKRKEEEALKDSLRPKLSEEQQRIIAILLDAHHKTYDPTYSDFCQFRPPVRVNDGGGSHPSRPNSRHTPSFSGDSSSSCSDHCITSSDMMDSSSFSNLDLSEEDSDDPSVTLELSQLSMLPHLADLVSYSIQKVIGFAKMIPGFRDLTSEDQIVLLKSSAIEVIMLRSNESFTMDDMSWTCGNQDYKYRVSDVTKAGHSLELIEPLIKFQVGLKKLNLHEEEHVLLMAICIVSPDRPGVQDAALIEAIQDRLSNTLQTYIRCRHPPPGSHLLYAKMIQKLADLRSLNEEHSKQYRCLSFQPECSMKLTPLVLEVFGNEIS
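Measured by FP: displacement of SRC2-3 coactivator peptide from VDR by library compounds, following a two-hour ambient incubation.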
BAZ2B block = qHTS Assay for Inhibitors of BAZ2B; AlphaScreen BAZ2B-H3K14Ac peptide displacement; Potency, µM (highest dose often 114 µM), actives largely listed as inhibitors; 4.4% of 360,000 active; note: nearly all actives have a fitted effect of over 60% in size
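Inhibition is scored as reduced AlphaScreen emission. The BAZ2B/b-H3(5-23)K14Ac complex (50 nM each) in PBS pH 7.4, 0.01% Tween-20 meets compound (up to 110 uM) for 30 min at RT before bead addition.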
G9a inh = qHTS Assay for Inhibitors of Histone Lysine Methyltransferase G9a | Potency, µM (series often up to 102 µM), hits mostly inhibitors | 8.8% of 350,000 active | G9a H3K9 monomethylation, AlphaScreen, 2 h; note: nearly all actives have a fitted effect of over 75% in size
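Readings reflect AlphaScreen signal from monomethyl-H3K9 antibody detection. HMT at 20 nM; substrate b-H3K9 500 nM; cofactor SAM 20 uM; 2 h RT reaction; compounds tested as titrations in qHTS with 15 min preincubation.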
Numbers stand for hits; i = inactive; ? = inconclusive; nt = not tested or not shown; ! = not active in a repeat; [ ] = another dose, or the depositor's remark. A selection: hits, their analogues and other compounds. The true share with any hit is near 11%. Calls come from the whole dose curve; as a rule, active = well fitted curve in the direction sought with a large enough effect; inconclusive = small, poorly fitted or top-dose-only effect, or another doubt; inactive = no such curve, though single readings can be large; an effect the other way counts as inactive or inconclusive.

SMILES	PLK1 PBD block	HP1b chromo inh	JMJD2A Tudor	VDR inh	BAZ2B block	G9a inh
COc1ccc(CNC(NC(=O)c2ccccc2)(C(F)(F)F)C(F)(F)F)cc1	i	i	i	i	i	i
CCCCc1n[nH]c(=S)n1Cc1ccc(Cl)cc1	i	i	?	i	i	3.55µM
Cc1cccc(N2CCN(S(=O)(=O)c3c(C)[nH]c(=O)[nH]c3=O)CC2)c1C	i	i	i	i	i	40µM!
CCCCNC(=O)C1(NC(=O)Nc2ccc(C)cc2)CCCCC1	7.52µM	i	i[11.4 µM]	?	i	i
COc1ccc(CCC(=O)Nc2cc(Cl)ccc2N2CCN(C)CC2)cc1	i	i	i	i	i	i
O=C(O)c1cccn2c(=O)c3ccccc3nc12	i	i	79µM	i	?	?
O=[N+]([O-])c1ccc2ncnc(N3CCN(Cc4ccc5c(c4)OCO5)CC3)c2c1	i	i	?	i	40µM	nt
O=C1COc2ccc(C(=O)CSc3nnc(Cc4cccs4)n3-c3ccc(Cl)cc3)cc2N1	i	i	i	i	i	i[12.7 µM]
Cc1ccc2nc3ccc(N4CCCC4)nn3c(=O)c2c1	i	i	i	i	i	i
CCCn1c(=N)n(CC(=O)c2ccc(Cl)cc2)c2ccccc21	i	i	i	i	i	i
Cc1ccc(NC(=O)c2cc(C(C)(C)C)nn2Cc2ccccc2)cc1	i	i	i	i	i	nt
CC(C(=O)N1CCc2ccccc21)N1CCc2ccccc2C1 (stereo not drawn)	i	i	i	i	i	i
c1ccc(CN2CCc3[nH]c4ccccc4c3C2)cc1	i	i	?	i	nt	nt
CN(C)C(CNS(=O)(=O)c1cc([N+](=O)[O-])ccc1Cl)c1ccco1 (stereo not drawn)	26.7µM	i	?	i	nt	nt
COc1cc(-c2nnc(NC(=O)CS(=O)(=O)c3ccc(C)cc3)o2)cc(OC)c1OC	i	i	25.1µM	i	44.7µM	i
CCn1c2c(c(=O)n3ncc(C(=O)Nc4ccc(C(=O)OC)cc4)c13)CN(Cc1ccc(OC)cc1)CC2	nt	i	?	i	i	28µM
Cc1ccc(C)c(Cn2nc(-c3cc(C)ccc3C)ccc2=O)c1	i	i	i	i	i	i
CC1CCCC(C)N1/N=C/c1ccc(N(C)C)cc1 (stereo not drawn)	i	i	i	i	i	40µM
Cc1cc2cc(CNC(=O)c3ccc(Br)o3)ccc2n1C	i	i	56.2µM	79.4µM	35.5µM	i
CCOc1cc(CNC(=O)c2ccc(NC(=O)c3nsc4ccccc34)cc2)ccc1OC	nt	i	i	i	i	i
O=C(NCc1ccco1)c1cc(-c2ccccn2)nc2ccccc12	i	i	i	i	i	79µM
O=C(O)CN1C(=O)SC(Nc2ccc(Cl)cc2)C1=O (stereo not drawn)	i	i	i	i	i	i
CCNc1nc(NC(C)C)nc(Oc2ccc(=O)n(C)n2)n1	i	i	i	i	i	nt
CCCOc1ccc(OCCSc2ncccn2)cc1	i	i	i	i	i	i
COc1ccc(N2CCN(Cc3cc(=O)oc4ccc(Cl)cc34)CC2)cc1	i	i	i	i	i	i
